Reference: PubChem BioAssay (Tox21)
Records with an inconclusive call do not appear. Activity calls are given as the source filed them. Unless noted, calls follow the shape of the dose curve; as a rule, active = well fitted curve in the direction sought with a large enough effect in the repeat runs; inconclusive = weak or mixed curves; inactive = no such curve, though single readings can be large; an effect the other way counts as inactive or inconclusive.

Assays:
[1] = qHTS assay to identify small molecule agonists of the TGF-beta/Smad signaling pathway (AID 1346859; active = well fitted activation curve with a large enough effect in the signal ratio in the repeat runs, not every such curve was filed as active; the % refers to the signal ratio; also: series mostly up to about 77 µM)
How it was run: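 Dual-wavelength fluorescence (460/530 nm emission) quantified beta-lactamase expression under the Smad binding element in HEK 293T cells following 5 hr compound treatment at 37 C.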

[2] = biological target: Thyrotropin-releasing hormone receptor (Homo sapiens) (UniProt P34981); test: qHTS assay to identify small molecule antagonists of the thyrotropin-releasing hormone receptor (TRHR) signaling pathway (AID 1346877; active = well fitted inhibition curve with a large enough effect in the repeat runs, not every such curve was filed as active; also: series mostly up to about 51 µM)
Sequence of Thyrotropin-releasing hormone receptor (Homo sapiens) (P34981 whole entry, looked up): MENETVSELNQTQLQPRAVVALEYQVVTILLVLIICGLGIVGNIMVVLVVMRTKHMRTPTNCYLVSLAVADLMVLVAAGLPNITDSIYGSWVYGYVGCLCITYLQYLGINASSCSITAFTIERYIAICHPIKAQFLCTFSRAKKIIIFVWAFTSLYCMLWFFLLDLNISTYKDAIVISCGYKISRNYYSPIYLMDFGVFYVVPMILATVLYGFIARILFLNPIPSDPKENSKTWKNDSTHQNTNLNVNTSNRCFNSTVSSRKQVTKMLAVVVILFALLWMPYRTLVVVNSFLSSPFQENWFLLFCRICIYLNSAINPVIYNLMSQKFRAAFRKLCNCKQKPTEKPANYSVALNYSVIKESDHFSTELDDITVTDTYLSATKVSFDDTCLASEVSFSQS
How it was run: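 Screening used HEK293 cells engineered with TRHR, with a brief 5 min room-temperature compound exposure preceding addition of TRH to 1 nM. The read-out was kinetic calcium-dye fluorescence, concentration-response from 15 doses in triplicate.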

[3] = Human pregnane X receptor (PXR) small molecule agonists, qHTS cell viability counter screen (AID 1346977); also: nearly all actives have a fitted effect of over 50% in size
How it was run: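 HepG2 cells stably carrying the PXR-Luc reporter are cultured with 5% charcoal-stripped FBS and treated with compounds for 24hr. CellTiter-Fluor is added at 23hr and fluorescence is read after 1hr.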

[4] = Caspase-3/7 induction in HepG2 cells by small molecules, qHTS assay (AID 1346978); also: nearly all actives have a fitted effect of over 15% in size
How it was run: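 Wild-type HepG2 cells, 2,000/well, settled 5 hr at 37 C and 5% CO2, then compound-treated for 17 hr; caspase-3/7 activity read by luminescent Caspase-Glo 3/7 after 30 min at room temperature.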

[5] = Caspase-3/7 induction in CHO-K1 cells by small molecules, qHTS cell viability counter screen (AID 1346979); also: nearly all actives have a fitted effect of over 35% in size
How it was run: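 Seeding: 1,500 CHO-K1 cells/well. Rest: 5hr, 37C. Treatment: compounds in DMSO, 16hr. Read: CellTiter-Fluor, 1hr, fluorescence.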

[6] = Caspase-3/7 induction in HepG2 cells by small molecules, qHTS cell viability counter screen (AID 1346981); also: series mostly up to about 92 µM; nearly all actives have a fitted effect of over 30% in size
How it was run: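 Multiplexed with the caspase-3/7 assay: HepG2 cells, 16 hr compound treatment, CellTiter-Fluor viability detection by fluorescence.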

[7] = biological target: Nuclear receptor subfamily 1 group I member 2 (Homo sapiens) (UniProt O75469); test: Human pregnane X receptor (PXR) small molecule agonists, qHTS assay (AID 1346982); also: nearly all actives have a fitted effect of over 35% in size; also: potency is read from the fitted curve at half-maximal effect
Sequence of Nuclear receptor subfamily 1 group I member 2 (Homo sapiens) (O75469 whole entry, looked up): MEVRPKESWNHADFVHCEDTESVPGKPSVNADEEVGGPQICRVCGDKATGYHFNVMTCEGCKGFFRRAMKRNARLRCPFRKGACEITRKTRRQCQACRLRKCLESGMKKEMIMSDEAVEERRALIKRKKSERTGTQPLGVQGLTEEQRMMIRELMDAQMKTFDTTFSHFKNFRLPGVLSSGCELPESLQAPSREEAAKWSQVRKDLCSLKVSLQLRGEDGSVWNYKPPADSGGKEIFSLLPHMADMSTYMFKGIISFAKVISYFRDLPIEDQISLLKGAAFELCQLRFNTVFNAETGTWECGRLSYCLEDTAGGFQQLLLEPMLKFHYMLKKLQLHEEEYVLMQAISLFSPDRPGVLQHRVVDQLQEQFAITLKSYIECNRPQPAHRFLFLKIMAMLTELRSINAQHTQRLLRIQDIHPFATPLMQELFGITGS
How it was run: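 We seeded PXR-Luc HepG2 cells in assay medium containing 5% charcoal-stripped FBS, added compounds 5 hr later, incubated 24 hr, and read luminescence with ONE-Glo reagent.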

[8] = biological target: Nuclear receptor subfamily 1 group I member 2 (Rattus norvegicus) (UniProt Q9R1A7); test: Rat pregnane X receptor (rPXR) activation by small molecules, qHTS assay (AID 1346983); details: rPXR luciferase reporter cells, One-Glo luminescence, 24 h; stronger effect = higher value; also: nearly all actives have a fitted effect of over 20% in size
Sequence of Nuclear receptor subfamily 1 group I member 2 (Rattus norvegicus) (Q9R1A7 whole entry, looked up): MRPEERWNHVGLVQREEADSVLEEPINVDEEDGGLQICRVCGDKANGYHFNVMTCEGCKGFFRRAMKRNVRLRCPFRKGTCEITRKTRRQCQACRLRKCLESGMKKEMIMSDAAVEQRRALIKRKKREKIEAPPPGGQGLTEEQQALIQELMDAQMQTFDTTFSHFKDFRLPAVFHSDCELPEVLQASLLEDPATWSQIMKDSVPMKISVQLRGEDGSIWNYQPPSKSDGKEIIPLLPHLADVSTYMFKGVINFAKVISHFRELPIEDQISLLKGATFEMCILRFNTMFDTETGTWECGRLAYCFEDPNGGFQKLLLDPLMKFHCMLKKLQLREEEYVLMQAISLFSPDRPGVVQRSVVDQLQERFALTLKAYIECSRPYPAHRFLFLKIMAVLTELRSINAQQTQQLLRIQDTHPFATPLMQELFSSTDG
How it was run: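 Cell-based rPXR activation assay: rPXR cells, 2,000 per well, rested 5hr at 37 C, then exposed to compounds in DMSO for 24 hr at 37 C. Luciferase activity read by One-Glo luminescence after 30 min at room temperature.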

[9] = biological target: Nuclear receptor subfamily 1 group I member 2 (Homo sapiens) (UniProt O75469); test: CYP3A4 induction through human pregnane X receptor (PXR) by small molecules, qHTS assay (AID 1346984); also: nearly all actives have a fitted effect of over 40% in size
How it was run: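 qHTS, concentration-response format: HepG2 DPX-2 line, PXR/CYP3A4-luc. Exposure 24 h, 37C. Substrate Luciferin-IPA 3uM final, 3 h. Detection One-Glo, 30 min RT.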

[10] = biological target: Nuclear receptor subfamily 1 group I member 2 (Homo sapiens) (UniProt O75469); test: Human pregnane X receptor (PXR) activation by small molecules, qHTS assay (AID 1346985); also: nearly all actives have a fitted effect of over 40% in size
How it was run: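 DPX-2 cells (HepG2 co-transfected with a PXR response element and a CYP3A4-promoter luciferase construct) were seeded at 2,000 per well, rested 5 hr at 37C, then exposed to DMSO-dissolved compounds for 24 hr. Activation was read as luciferase luminescence.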

[11] = biological target: Cytochrome P450 2D6 (Homo sapiens) (UniProt P10635); test: Cytochrome P450 Family 2 Subfamily D Member 6 (CYP2D6) small molecule antagonists: luciferase reporter qHTS assay (AID 1671196); also: nearly all actives have a fitted effect of over 50% in size; also: potency is read from the fitted curve at half-maximal effect; as to activity change, negative = inhibition: series mostly up to about 120 µM
Sequence of Cytochrome P450 2D6 (Homo sapiens) (P10635 whole entry, looked up): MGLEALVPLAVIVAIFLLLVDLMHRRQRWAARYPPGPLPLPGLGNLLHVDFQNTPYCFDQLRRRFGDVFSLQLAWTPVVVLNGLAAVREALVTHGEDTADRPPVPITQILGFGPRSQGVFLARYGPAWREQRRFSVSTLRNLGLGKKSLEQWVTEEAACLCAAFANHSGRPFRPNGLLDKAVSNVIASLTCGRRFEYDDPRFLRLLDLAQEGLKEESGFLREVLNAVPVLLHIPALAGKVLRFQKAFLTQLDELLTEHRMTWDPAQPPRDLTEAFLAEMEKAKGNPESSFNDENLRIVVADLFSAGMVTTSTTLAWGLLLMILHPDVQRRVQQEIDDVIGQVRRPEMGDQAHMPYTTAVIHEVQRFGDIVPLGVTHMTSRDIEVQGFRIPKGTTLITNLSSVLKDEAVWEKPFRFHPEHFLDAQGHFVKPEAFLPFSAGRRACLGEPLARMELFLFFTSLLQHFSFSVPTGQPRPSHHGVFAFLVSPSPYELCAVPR
How it was run: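 Luminescence (RLU), read 20 min after detection reagent, indicated CYP2D6 conversion of proluciferin to luciferin during a 1 h NADPH-dependent reaction at room temperature.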

[12] = biological target: Cytochrome P450 2C19 (Homo sapiens) (UniProt P33261); test: Cytochrome P450 Family 2 Subfamily C Member 19 (CYP2C19) small molecule antagonists: luciferase reporter qHTS assay (AID 1671197); also: nearly all actives have a fitted effect of over 65% in size; also: potency is read from the fitted curve at half-maximal effect; as to activity change, negative = inhibition: series mostly up to about 120 µM
Sequence of Cytochrome P450 2C19 (Homo sapiens) (P33261 whole entry, looked up): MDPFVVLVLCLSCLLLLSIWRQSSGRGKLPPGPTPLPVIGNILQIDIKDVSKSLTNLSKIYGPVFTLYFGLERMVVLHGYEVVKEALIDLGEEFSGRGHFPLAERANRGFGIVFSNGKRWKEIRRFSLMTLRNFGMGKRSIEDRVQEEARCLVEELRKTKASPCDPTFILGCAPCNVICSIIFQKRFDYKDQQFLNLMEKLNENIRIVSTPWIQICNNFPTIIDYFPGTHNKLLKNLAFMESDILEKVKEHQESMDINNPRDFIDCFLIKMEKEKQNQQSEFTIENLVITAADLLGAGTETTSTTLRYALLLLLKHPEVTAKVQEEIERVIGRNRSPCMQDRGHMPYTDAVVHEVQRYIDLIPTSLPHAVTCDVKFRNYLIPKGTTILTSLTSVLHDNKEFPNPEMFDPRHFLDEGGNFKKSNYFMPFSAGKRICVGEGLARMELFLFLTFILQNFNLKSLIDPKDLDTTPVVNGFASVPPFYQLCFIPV
How it was run: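 Light output is proportional to CYP2C19 activity: proluciferin substrate is converted to luciferin, then detected by a luciferin detection reagent that also stops the 1 h, 37C NADPH-driven reaction. Ketoconazole serves as positive control.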

[13] = biological target: Cytochrome P450 2C9 (Homo sapiens) (UniProt P11712); test: Cytochrome P450 Family 2 Subfamily C Member 9 (CYP2C9) small molecule antagonists: luciferase reporter qHTS assay (AID 1671198); also: nearly all actives have a fitted effect of over 50% in size; also: potency is read from the fitted curve at half-maximal effect; as to activity change, negative = inhibition: series mostly up to about 120 µM
Sequence of Cytochrome P450 2C9 (Homo sapiens) (P11712 whole entry, looked up): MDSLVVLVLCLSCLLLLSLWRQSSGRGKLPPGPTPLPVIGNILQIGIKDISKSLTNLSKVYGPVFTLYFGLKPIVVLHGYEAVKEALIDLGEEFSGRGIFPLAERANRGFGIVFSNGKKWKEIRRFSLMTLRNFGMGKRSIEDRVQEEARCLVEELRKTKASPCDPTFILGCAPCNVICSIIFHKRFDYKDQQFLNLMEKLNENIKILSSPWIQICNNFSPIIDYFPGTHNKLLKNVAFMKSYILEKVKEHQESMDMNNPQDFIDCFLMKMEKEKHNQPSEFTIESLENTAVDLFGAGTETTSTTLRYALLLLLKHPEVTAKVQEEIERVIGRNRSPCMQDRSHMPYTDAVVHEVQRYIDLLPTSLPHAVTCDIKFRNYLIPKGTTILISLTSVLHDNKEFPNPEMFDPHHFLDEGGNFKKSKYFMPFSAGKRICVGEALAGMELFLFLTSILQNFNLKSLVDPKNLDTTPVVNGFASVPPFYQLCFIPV
How it was run: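 P450-Glo proluciferin substrate with CYP2C9 enzyme; 10 min RT preincubation, then NADPH regeneration 1 h at 37C; luciferin detection reagent 20 min RT, luminescence in relative luminescence units.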

[14] = biological target: Cytochrome P450 1A2 (Homo sapiens) (UniProt P05177); test: Cytochrome P450 Family 1 Subfamily A Member 2 (CYP1A2) small molecule antagonists: luciferase reporter qHTS assay (AID 1671199); also: nearly all actives have a fitted effect of over 50% in size; also: potency is read from the fitted curve at half-maximal effect; as to activity change, negative = inhibition: series mostly up to about 120 µM
Sequence of Cytochrome P450 1A2 (Homo sapiens) (P05177 whole entry, looked up): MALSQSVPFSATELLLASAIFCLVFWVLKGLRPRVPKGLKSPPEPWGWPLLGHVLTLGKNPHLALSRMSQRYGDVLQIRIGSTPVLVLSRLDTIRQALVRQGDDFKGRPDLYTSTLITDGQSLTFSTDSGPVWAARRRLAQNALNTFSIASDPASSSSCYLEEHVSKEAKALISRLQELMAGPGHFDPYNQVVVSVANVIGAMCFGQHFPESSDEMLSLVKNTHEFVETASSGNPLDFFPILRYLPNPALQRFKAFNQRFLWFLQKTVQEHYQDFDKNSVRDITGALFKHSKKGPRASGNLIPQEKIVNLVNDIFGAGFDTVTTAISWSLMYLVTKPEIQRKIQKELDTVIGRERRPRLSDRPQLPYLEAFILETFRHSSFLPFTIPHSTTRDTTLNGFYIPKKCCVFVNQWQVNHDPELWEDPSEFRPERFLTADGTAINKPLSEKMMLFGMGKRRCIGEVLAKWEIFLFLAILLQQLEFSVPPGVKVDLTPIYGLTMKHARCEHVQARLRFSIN
How it was run: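 CYP1A2 turnover of a luminogenic substrate was quantified after 1 h with NADPH regeneration at room temperature. Furafylline served as positive control.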

[15] = biological target: Voltage-gated inwardly rectifying potassium channel KCNH2 (Homo sapiens) (UniProt Q12809); test: Human Ether-a-go-go-Related Gene (hERG) channel small molecule antagonists: fluorescence cell-based qHTS assay (AID 1671200)
Sequence of Voltage-gated inwardly rectifying potassium channel KCNH2 (Homo sapiens) (Q12809 whole entry, looked up): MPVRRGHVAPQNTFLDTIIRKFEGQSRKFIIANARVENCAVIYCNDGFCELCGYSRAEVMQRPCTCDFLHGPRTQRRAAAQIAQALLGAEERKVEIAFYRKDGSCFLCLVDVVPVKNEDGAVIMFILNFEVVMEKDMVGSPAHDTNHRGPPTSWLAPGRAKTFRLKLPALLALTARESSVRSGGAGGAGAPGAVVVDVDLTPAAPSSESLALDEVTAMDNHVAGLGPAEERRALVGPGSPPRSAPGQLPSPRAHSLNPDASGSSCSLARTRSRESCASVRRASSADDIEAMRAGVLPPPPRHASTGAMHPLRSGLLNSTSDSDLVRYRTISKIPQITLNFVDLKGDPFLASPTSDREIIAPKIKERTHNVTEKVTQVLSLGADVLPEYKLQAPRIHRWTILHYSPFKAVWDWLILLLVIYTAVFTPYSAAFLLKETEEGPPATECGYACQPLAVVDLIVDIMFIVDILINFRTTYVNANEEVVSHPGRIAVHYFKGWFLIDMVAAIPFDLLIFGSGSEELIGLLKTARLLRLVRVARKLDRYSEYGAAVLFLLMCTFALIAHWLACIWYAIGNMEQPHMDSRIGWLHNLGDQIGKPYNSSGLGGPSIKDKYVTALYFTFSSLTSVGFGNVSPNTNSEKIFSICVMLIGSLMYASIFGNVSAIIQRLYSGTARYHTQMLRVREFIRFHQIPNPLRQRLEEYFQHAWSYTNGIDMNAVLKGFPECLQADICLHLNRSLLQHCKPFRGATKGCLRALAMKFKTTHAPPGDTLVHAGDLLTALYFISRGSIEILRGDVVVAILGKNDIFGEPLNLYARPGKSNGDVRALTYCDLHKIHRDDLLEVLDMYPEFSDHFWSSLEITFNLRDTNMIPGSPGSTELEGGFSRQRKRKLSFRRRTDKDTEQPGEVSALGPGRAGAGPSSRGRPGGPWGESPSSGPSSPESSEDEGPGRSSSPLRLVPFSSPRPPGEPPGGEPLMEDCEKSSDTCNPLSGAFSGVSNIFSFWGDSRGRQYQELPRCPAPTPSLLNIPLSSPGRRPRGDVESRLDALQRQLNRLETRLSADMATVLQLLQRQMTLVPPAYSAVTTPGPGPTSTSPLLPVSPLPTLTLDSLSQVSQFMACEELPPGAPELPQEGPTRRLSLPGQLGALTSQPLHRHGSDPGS
How it was run: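 First, 1000 cells per well are seeded and cultured overnight at 37 C. Next, FluxOR II dye is loaded for 1 h at room temperature, protected from light. After 10 more minutes, stimulus is added and fluorescence is read.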

[16] = biological target: Cytochrome P450 3A4 (Homo sapiens) (UniProt P08684); test: Cytochrome P450 Family 3 Subfamily A Member 4 (CYP3A4) small molecule antagonists: luciferase reporter qHTS assay (AID 1671201); also: nearly all actives have a fitted effect of over 50% in size; also: potency is read from the fitted curve at half-maximal effect; as to activity change, negative = inhibition: series mostly up to about 120 µM
Sequence of Cytochrome P450 3A4 (Homo sapiens) (P08684 whole entry, looked up): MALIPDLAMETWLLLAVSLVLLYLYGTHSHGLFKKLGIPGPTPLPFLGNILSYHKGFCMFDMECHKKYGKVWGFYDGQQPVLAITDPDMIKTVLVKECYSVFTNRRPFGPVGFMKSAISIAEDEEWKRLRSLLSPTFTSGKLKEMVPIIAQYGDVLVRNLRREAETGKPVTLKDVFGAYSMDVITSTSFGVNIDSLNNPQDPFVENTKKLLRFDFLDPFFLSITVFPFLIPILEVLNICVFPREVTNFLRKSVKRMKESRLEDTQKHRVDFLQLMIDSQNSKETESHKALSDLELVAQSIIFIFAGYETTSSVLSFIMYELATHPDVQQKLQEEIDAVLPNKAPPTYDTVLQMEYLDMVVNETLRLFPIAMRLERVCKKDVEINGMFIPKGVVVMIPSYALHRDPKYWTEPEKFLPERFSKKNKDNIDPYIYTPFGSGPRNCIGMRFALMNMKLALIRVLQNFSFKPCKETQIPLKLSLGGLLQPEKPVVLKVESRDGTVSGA
How it was run: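 Enzyme and proluciferin substrate are mixed with test chemicals for 10 min, then NADPH regeneration system drives turnover for 1 h at room temperature. A detection reagent halts the reaction; luminescence after 20 min gives relative activity.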

[17] = Caspase-3/7 induction in CHO-K1 cells by small molecules, qHTS assay (AID 1346980); also: nearly all actives have a fitted effect of over 15% in size
How it was run: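 Wild-type CHO-K1 cells exposed to compounds for 17hr at 37 C, 5% CO2. Caspase-3/7 activity then measured by Caspase-Glo 3/7 luminescence after 30min at room temperature.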
% is scaled to controls: 0 for no effect and ±100 for the full control effect.

O=NN(CCCl)C(=O)NC1CCCCC1
inactive: outcome [1] | outcome [2] | outcome [3] | outcome [4] | Potency [5] | outcome [6] | Potency [7] | max activation [8] -2.8% | Potency [9] | Potency [10] | Potency [11] | Potency [12] | Potency [13] | Potency [14] | Potency [15] | Potency [16]

CCCCCCCCCOC(=O)CCCCC(=O)OCCCCCCC
inactive: outcome [1] | outcome [2] | outcome [3] | outcome [4] | Potency [5] | outcome [17] | outcome [6] | Potency [7] | Potency [11] | Potency [13] | Potency [15] | Potency [16]

CCCC(=O)OCCC(C)CCC=C(C)C (configuration not stated)
inactive: outcome [1] | outcome [2] | outcome [3] | Potency [5] | outcome [17] | outcome [6] | Potency [7] | Potency [15]
active: Potency [13] 20 µM | Potency [14] 39.9 µM | Potency [16] 4.48 µM

CO[C@@]1(NC(=O)Cc2cccs2)C(=O)N2C(C(=O)O)=C(COC(N)=O)CS[C@@H]21
inactive: outcome [1] | outcome [2] | outcome [3] | outcome [4] | Potency [5] | outcome [17] | outcome [6] | Potency [7] | Potency [12] | Potency [13] | Potency [14] | Potency [15] | Potency [16]

CC1(C)Oc2ccc(C#N)cc2[C@@H](N2CCCC2=O)[C@@H]1O
inactive: outcome [1] | outcome [3] | outcome [4] | Potency [5] | outcome [17] | outcome [6] | Potency [7] | max activation [8] 0.645% | Potency [9] | Potency [10] | Potency [11] | Potency [12] | Potency [15] | Potency [16]

CC(=O)CCc1ccc(OC(C)=O)cc1
inactive: outcome [1] | outcome [2] | outcome [3] | outcome [4] | Potency [5] | outcome [17] | outcome [6] | Potency [7] | Potency [11] | Potency [15] | Potency [16]
active: Potency [14] 31.7 µM

COc1cc2c(cc1OC)C(=O)C(CC1CCN(Cc3ccccc3)CC1)C2 (configuration not stated)
inactive: outcome [1] | outcome [2] | outcome [4] | Potency [5] | outcome [17] | outcome [6] | Potency [7] | max activation [8] -1.76%

CC(C)OC(=O)OCOP(=O)(CO[C@H](C)Cn1cnc2c(N)ncnc21)OCOC(=O)OC(C)C
inactive: outcome [1] | outcome [3] | outcome [4] | Potency [5] | outcome [17] | outcome [6] | Potency [7] | max activation [8] -6.83% | Potency [9] | Potency [10] | Potency [11] | Potency [12] | Potency [14] | Potency [15]

O=C(Cl)c1ccccc1[N+](=O)[O-]
inactive: outcome [1] | outcome [2] | outcome [3] | Potency [5] | outcome [6] | Potency [7] | Potency [13] | Potency [15] | Potency [16]
active: Potency [12] 72.7 µM

NCC1(Cc2noc(=O)[nH]2)CCCCC1
inactive: outcome [1] | outcome [3] | outcome [4] | Potency [5] | outcome [17] | outcome [6] | Potency [7] | Potency [11] | Potency [15] | Potency [16]

CC1=C(C(=O)O)N2C(=O)[C@@H](NC(=O)[C@H](N)C3=CCC=CC3)[C@H]2SC1
inactive: outcome [1] | outcome [3] | outcome [4] | Potency [5] | outcome [6] | Potency [7] | Potency [13] | Potency [14] | Potency [15] | Potency [16]

CC1CC(=O)CC(C)(C)C1 (configuration not stated)
inactive: outcome [1] | outcome [3] | outcome [4] | Potency [5] | outcome [17] | outcome [6] | Potency [7] | Potency [11] | Potency [13] | Potency [15] | Potency [16]

CN(C)CCN(C)CCO
inactive: outcome [1] | outcome [3] | outcome [4] | Potency [5] | outcome [17] | outcome [6] | Potency [7] | Potency [12] | Potency [13] | Potency [14] | Potency [15] | Potency [16]

CCCC(=O)OC/C=C(\C)CCC=C(C)C
inactive: outcome [1] | outcome [3] | outcome [4] | Potency [5] | outcome [17] | outcome [6] | Potency [7] | Potency [11] | Potency [16]

COc1c2occc2c(OC)c2c(=O)cc(C)oc12
inactive: outcome [1] | outcome [3] | outcome [4] | Potency [5] | outcome [17] | outcome [6] | max activation [8] -1.72% | Potency [15]
active: Potency [11] 12.3 µM | Potency [12] 3.47 µM | Potency [13] 12.3 µM | Potency [14] 0.144 µM

COC(=O)CCCCC(=O)O
inactive: outcome [1] | outcome [3] | outcome [4] | Potency [5] | outcome [6] | Potency [7] | Potency [11] | Potency [13] | Potency [14] | Potency [15] | Potency [16]

Cc1ccc(N)cc1S(=O)(=O)O
active: Potency [7] 61.1 µM | Potency [12] 79.6 µM | Potency [13] 63.3 µM | Potency [14] 39.9 µM
inactive: outcome [1] | outcome [3] | outcome [4] | Potency [5] | outcome [17] | outcome [6] | Potency [15] | Potency [16]

CCCCCc1cccc(=O)o1
inactive: outcome [1] | outcome [3] | outcome [4] | Potency [5] | outcome [17] | outcome [6] | Potency [7] | Potency [15] | Potency [16]
active: Potency [14] 35.6 µM

OCC1CCC(CO)CC1 (configuration not stated)
inactive: outcome [1] | outcome [3] | outcome [4] | Potency [5] | outcome [17] | outcome [6] | Potency [7] | Potency [12] | Potency [13] | Potency [14] | Potency [15] | Potency [16]

C=CC(=O)CCCCC
inactive: outcome [1] | outcome [3] | Potency [5] | outcome [17] | outcome [6] | Potency [7] | Potency [12] | Potency [13] | Potency [14] | Potency [15] | Potency [16]

CCCC(CC)c1ccccc1 (configuration not stated)
inactive: outcome [1] | outcome [3] | Potency [5] | outcome [17] | outcome [6] | Potency [11] | Potency [13] | Potency [14] | Potency [15] | Potency [16]

[O]=[Mo](=[O])=[O]
inactive: activation [1] 0.212% [at 15.8 µM] | activity change, negative = cytotoxicity [3] 1.91% [at 19 µM] | activity change, negative = cytotoxicity [5] 3.86% [at 19 µM] | caspase-3/7 activation [17] 0.334% [at 19 µM] | activity change, negative = cytotoxicity [6] -3.34% [at 19 µM] | activation [7] 1.34% [at 19 µM] | activity change, negative = inhibition [11] -4.35% [at 23.6 µM] | activity change, negative = inhibition [12] -2.98% [at 23.6 µM] | activity change, negative = inhibition [13] -0.296% [at 23.6 µM] | activity change, negative = inhibition [14] 2.53% [at 23.6 µM] | activity change, negative = inhibition [15] -1.28% [at 15.8 µM] | activity change, negative = inhibition [16] -5.3% [at 23.6 µM]
